In PubChem BioAssay (EPA / NIEHS):
Results filed as inconclusive are left out. The source made the active and inactive calls. Rule for the calls: active = hit-call score of the fitted dose curve at least 0.9, where 1 is the maximum; inconclusive = response in the unintended direction; inactive = score below 0.9.

Assays:
[1] = ACEA_AR_agonist_AUC_viability: ACEA Biosciences xCELLigence Real-Time Cell Analysis on Androgen Receptor Agonism for Viability (AID 2283775);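 for AC50: viability read 80 hours after compound addition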
Method in brief: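 22Rv1 cells; impedance growth kinetics; 8-pt 1:4 dilutions from 100 uM top final, ≤0.5% DMSO; n = 2; 80 h read; AUC viability, loss-of-signal vs DMSO.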

[2] = ACEA_AR_antagonist_AUC_viability: ACEA Biosciences xCELLigence Real-Time Cell Analysis on Androgen Receptor Antagonism for Viability (AID 2283776);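 note: 22Rv1 human prostate cancer cells growing on impedance electrode plates; area under impedance growth curve at 80 h after dosing as viability; hits lower the growth signal relative to DMSO meaning cytotoxicity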
Method in brief: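 Impedance read-out (RT-CES): area under growth curve at 80 h post-dose, loss of signal scored vs DMSO baseline. 22Rv1 cells; 8-pt 1:4 series, top 100 uM final, ≤0.5% DMSO; biological duplicate.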

[3] = STM_H9_NormalizedViability: Cytotoxicity Assessment at 120 hours in the Stemina devTOX quickPredict H9 human embryonic stem cell (hESC)-based Assay (AID 2283784)
Method in brief: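 Viability of the cell layer was taken from live-cell protease cleavage of a fluorogenic substrate after compound exposure of undifferentiated H9 stem cells, with replenishment each 24h. Fluorescence was normalized to vehicle (0.1% DMSO).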

[4] = ACEA_ER_AUC_viability: ACEA Biosciences xCELLigence Real-Time Cell Analysis on Estrogen Receptor Agonism for Viability (AID 2283782);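 note: hit means loss of impedance signal meaning reduced cell growth or viability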
Method in brief: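 Continuous-exposure impedance cell analysis uses T-47D cells in charcoal-stripped serum, eight 1:4 dilutions topping at 100 uM final, biological duplicate. Area under the growth curve at 80 h is fitted against DMSO baseline.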

AR (gene 367) = AR (gene 367) (UniProt P10275); experiment: ACEA_AR_agonist_80hr: ACEA Biosciences xCELLigence Real-Time Cell Analysis on Androgen Receptor Agonism for Proliferation (AID 2283783);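 note: hits increase impedance growth signal above DMSO baseline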
Chain of AR (gene 367) (P10275 whole entry, looked up): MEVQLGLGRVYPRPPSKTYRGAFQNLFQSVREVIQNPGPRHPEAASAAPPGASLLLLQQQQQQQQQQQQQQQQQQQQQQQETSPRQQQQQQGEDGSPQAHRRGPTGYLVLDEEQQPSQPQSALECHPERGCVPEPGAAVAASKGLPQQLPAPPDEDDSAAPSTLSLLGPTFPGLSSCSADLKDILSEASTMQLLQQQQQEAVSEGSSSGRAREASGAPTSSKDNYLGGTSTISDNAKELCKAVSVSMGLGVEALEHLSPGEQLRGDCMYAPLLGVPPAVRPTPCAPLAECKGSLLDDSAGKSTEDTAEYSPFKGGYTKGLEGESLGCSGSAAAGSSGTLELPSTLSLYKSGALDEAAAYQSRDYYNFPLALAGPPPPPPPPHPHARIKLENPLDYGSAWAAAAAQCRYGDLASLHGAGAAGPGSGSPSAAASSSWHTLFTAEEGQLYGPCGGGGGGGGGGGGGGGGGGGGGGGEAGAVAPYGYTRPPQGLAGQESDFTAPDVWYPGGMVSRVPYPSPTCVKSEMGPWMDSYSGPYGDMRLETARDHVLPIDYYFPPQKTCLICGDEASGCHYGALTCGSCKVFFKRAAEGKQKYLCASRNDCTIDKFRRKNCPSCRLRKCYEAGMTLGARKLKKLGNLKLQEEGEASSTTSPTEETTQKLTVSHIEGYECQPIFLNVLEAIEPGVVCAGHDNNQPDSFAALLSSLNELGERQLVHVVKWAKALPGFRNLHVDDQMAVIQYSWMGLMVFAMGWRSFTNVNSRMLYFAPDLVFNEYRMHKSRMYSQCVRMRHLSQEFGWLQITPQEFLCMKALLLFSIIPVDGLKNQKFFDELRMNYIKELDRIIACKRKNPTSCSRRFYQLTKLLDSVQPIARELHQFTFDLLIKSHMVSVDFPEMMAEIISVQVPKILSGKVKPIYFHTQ
Method in brief: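 Real-time cell-growth kinetics were recorded by electrode impedance in 22Rv1 cells exposed to test chemicals up to 100 uM final; the 80 h timepoint served as the readout, fitted upward relative to DMSO controls, in biological duplicate.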

[5] = test system: frog Estrogen Receptor (ESR2), gene 100174814; experiment: ATG_frER2_XSP1: Attagene TRANS-FACTORIAL Multi-Species (XSP1) HepG2 Assay for frog Estrogen Receptor (ESR2) (AID 2283774)
Method in brief: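 Multiplexed TRANS-format reporter assay in human hepatoma HepG2: chimeric nuclear receptor-Gal4 activity reported as mRNA induction at 24 h, detected by fluorescent RT-PCR products on capillary electrophoresis and fitted upward from DMSO baseline.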

[6] = test system: frog Estrogen Receptor (ESR1), gene 398734; experiment: ATG_frER1_XSP1: Attagene TRANS-FACTORIAL Multi-Species (XSP1) HepG2 Assay for frog Estrogen Receptor (ESR1) (AID 2283777)
Method in brief: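 After transient transfection and 24 h compound treatment, total RNA from HepG2 cells was reverse-transcribed, amplified, FAM-labeled and resolved by capillary electrophoresis. Signal increases were fitted against DMSO controls.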

[7] = test system: zebrafish Estrogen Receptor (ESR2A), gene 317734; experiment: ATG_zfER2a_XSP1: Attagene TRANS-FACTORIAL Multi-Species (XSP1) HepG2 Assay for zebrafish Estrogen Receptor (ESR2A) (AID 2283778)
Method in brief: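 Gain-of-signal reporter transcription readout from GAL4-UAS units in transiently transfected HepG2 cells, 24 h exposure, 3 nM 6-alpha-fluorotestosterone co-present. Detection by RT-PCR with capillary electrophoresis fluorescence.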

[8] = biological target: chicken Estrogen Receptor (ESR1), ESR1 (gene 396099) (UniProt P06212); experiment: ATG_chERa_XSP1: Attagene TRANS-FACTORIAL Multi-Species (XSP1) HepG2 Assay for chicken Estrogen Receptor (ESR1) (AID 2283779)
Chain of chicken Estrogen Receptor (ESR1), ESR1 (gene 396099) (P06212 whole entry, looked up, the tested form may be a part): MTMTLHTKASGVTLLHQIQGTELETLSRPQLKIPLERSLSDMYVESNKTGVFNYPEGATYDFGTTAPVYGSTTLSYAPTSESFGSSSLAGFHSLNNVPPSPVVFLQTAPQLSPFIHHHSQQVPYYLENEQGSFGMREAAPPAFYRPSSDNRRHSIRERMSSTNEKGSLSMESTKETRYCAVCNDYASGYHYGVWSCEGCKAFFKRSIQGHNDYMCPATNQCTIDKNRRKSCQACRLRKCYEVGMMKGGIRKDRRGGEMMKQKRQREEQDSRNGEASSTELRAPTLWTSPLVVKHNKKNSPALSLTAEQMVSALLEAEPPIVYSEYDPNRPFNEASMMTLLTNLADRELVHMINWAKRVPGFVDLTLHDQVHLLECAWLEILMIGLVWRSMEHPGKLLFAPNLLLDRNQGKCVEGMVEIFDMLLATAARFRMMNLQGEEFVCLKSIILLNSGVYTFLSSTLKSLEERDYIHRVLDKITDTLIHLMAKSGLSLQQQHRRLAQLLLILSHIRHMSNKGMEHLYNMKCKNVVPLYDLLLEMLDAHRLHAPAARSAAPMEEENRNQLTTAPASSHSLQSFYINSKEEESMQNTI
Method in brief: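 Gain-of-signal reporter transcription, relative to DMSO, was scored in transiently transfected HepG2 cells after a 24 h dose. Fluorescence intensity of amplified, digested reporter cDNA fragments served as the endpoint.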

[9] = biological target: Estrogen receptor (Homo sapiens) (UniProt P03372); experiment: ATG_hERa_XSP1: Attagene TRANS-FACTORIAL Multi-Species (XSP1) HepG2 Assay for human Estrogen Receptor (ESR1) (AID 2283780)
Chain of Estrogen receptor (Homo sapiens) (P03372 whole entry, looked up, the tested form may be a part): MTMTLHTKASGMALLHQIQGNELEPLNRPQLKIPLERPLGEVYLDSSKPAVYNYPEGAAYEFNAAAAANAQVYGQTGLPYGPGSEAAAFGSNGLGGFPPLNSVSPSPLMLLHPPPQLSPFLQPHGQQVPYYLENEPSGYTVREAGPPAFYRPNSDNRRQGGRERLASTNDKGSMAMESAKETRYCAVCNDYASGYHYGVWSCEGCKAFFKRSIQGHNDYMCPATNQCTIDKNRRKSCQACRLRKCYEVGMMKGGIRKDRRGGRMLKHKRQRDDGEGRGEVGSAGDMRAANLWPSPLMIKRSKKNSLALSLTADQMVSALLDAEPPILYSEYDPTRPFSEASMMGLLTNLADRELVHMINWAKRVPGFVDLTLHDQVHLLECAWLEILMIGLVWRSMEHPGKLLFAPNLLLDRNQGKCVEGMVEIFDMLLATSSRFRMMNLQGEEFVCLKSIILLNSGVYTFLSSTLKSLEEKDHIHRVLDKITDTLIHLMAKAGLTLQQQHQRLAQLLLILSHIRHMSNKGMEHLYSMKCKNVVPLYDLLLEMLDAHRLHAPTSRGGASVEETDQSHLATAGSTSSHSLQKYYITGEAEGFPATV
Method in brief: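 Reporter transcripts from multiplexed GAL4-UAS units driven by NR-Gal4 chimeras in transiently transfected HepG2 were measured by RT-PCR with capillary electrophoresis 24 h post-dose, with 3 nM 6-alpha-fluorotestosterone present; gain-of-signal relative to DMSO.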

[10] = test system: turtle Estrogen Receptor (ESR1), gene 101933533; experiment: ATG_trERa_XSP1: Attagene TRANS-FACTORIAL Multi-Species (XSP1) HepG2 Assay for turtle Estrogen Receptor (ESR1) (AID 2283781)
Method in brief: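 Cell-based chimeric NR-Gal4 transactivation; HepG2; 24 h dosing; mRNA reporter detected by RT-PCR and capillary electrophoresis fluorescence.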

[11] = biological target: GAL4 Transcription Factor (Internal Marker), GAL4 (gene 855828) (UniProt P04386); experiment: ATG_GAL4_XSP1: Attagene TRANS-FACTORIAL Multi-Species (XSP1) HepG2 Assay for GAL4 Transcription Factor (Internal Marker) (AID 2283789)
Chain of GAL4 Transcription Factor (Internal Marker), GAL4 (gene 855828) (P04386 whole entry, looked up, the tested form may be a part): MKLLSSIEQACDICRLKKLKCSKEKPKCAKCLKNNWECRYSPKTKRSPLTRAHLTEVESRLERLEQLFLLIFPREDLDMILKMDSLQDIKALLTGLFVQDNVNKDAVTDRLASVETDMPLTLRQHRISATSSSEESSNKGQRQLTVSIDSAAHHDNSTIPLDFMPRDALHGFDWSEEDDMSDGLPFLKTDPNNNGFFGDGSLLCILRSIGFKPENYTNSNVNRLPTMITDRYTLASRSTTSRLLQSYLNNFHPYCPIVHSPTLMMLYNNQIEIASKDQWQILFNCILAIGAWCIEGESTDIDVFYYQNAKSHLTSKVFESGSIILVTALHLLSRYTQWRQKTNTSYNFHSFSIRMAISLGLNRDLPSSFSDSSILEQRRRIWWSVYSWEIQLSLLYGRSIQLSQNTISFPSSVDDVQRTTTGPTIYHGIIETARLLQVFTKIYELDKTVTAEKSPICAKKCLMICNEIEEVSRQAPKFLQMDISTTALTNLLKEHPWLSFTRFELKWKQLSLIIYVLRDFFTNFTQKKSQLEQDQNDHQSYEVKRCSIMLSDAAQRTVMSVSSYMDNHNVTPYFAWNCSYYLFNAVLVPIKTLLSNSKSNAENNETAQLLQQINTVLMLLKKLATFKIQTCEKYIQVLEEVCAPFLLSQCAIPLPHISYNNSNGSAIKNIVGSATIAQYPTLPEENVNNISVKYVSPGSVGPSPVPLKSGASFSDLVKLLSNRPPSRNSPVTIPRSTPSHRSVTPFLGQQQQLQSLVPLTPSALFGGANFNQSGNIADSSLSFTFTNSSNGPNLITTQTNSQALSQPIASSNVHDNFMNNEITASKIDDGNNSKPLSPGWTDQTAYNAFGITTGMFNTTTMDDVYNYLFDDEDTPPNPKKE
Method in brief: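 This background-control endpoint measures GAL4-driven reporter mRNA via RT-PCR and capillary electrophoresis of labelled fragments. Transiently transfected HepG2 cells were treated 24 h, with 3 nM 6-alpha-fluorotestosterone included, and gain-of-signal was fitted against DMSO.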

[12] = ATG_M_19_XSP1: Attagene TRANS-FACTORIAL Multi-Species (XSP1) HepG2 Assay for M19 Transcription Factor (Internal Marker) (AID 2283798)
Method in brief: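 Readout is reporter mRNA induction quantified via RT-PCR, 6-FAM labeling, HpaI digestion and capillary electrophoresis, fitted in the positive direction versus DMSO baseline. Transfected HepG2 cells exposed 24 h, medium including 3 nM 6-alpha-fluorotestosterone.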

[13] = ATG_M_32_XSP1: Attagene TRANS-FACTORIAL Multi-Species (XSP1) HepG2 Assay for M32 Transcription Factor (Internal Marker) (AID 2283799)
Method in brief: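 Reporter transcripts from the M32 internal-control unit measured by RT-PCR, FAM labelling, HpaI digestion and capillary electrophoresis after 24 h compound exposure of transfected HepG2, 3 nM 6-alpha-fluorotestosterone included; DMSO baseline, positive-direction fit.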

## Nc1ccc(Oc2ccc(N)cc2)cc1
[1]
  outcome: inactive
[2]
  outcome: inactive
[3]
  AC50: 75.5 µM (active)

## Nc1ccc([N+](=O)[O-])cc1
[1]
  AC50: 16.1 µM (active)
[2]
  AC50: 16.8 µM (active)
[4]
  AC50: 7.37 µM (active)

## OCCCBr
[1]
  outcome: inactive
[2]
  outcome: inactive
[3]
  outcome: inactive

## Cc1ccc(N=C=O)cc1N=C=O
[1]
  AC50: 25.1 µM (active)

## [Cl-].[Cl-].[Hg+2]
[1]
  AC50: 4.59 µM (active)
[2]
  AC50: 5.66 µM (active)
[4]
  AC50: 16.9 µM (active)
[3]
  AC50: 1.36 µM (active)

## CN(C)c1ccccc1
[1]
  outcome: inactive

## [O-][Cl+]O
[1]
  outcome: inactive

## COP(=S)(OC)SCN1C(=O)c2ccccc2C1=O
[1]
  AC50: 79.7 µM (active)

## COC(=O)Nc1nc2ccccc2[nH]1
[1]
  AC50: 50 µM (active)
[2]
  AC50: 17 µM (active)
[4]
  AC50: 16.5 µM (active)
AR (gene 367)
  outcome: inactive
[3]
  outcome: inactive

## O=C(N[C@H](c1ccccc1)[C@@H]1CN2CCC1CC2)c1c(Cl)ccc(C(F)(F)F)c1Cl
[1]
  AC50: 62.8 µM (active)
[4]
  AC50: 61.2 µM (active)

## Cc1ccc([N+](=O)[O-])cc1
[1]
  outcome: inactive
[2]
  outcome: inactive

## CCCCCCCCOC(=O)c1ccc(C(=O)OCCCCCCCC)c(C(=O)OCCCCCCCC)c1
[1]
  outcome: inactive
[2]
  outcome: inactive
[4]
  outcome: inactive

## CC(C)COC(=O)c1ccccc1C(=O)OCC(C)C
[1]
  AC50: 74.9 µM (active)
[2]
  AC50: 74.8 µM (active)
[4]
  outcome: inactive
[3]
  outcome: inactive

## Cc1ccc(N)cc1
[1]
  outcome: inactive
[2]
  outcome: inactive
[3]
  AC50: 40.9 µM (active)

## O=C(Oc1ccc(Br)cc1)N1CCN2CCC1CC2
[1]
  AC50: 72.1 µM (active)
[2]
  outcome: inactive
[4]
  outcome: inactive

## O=[N+]([O-])c1ccc(Oc2ccc(Cl)cc2Cl)cc1
[1]
  AC50: 84.9 µM (active)
[2]
  AC50: 31.2 µM (active)
[3]
  AC50: 77 µM (active)

## CCC12COCN1COC2
[1]
  outcome: inactive
[2]
  outcome: inactive

## Clc1ccc(C(c2ccc(Cl)cc2)C(Cl)Cl)cc1
[5]
  AC50: 6.82 µM (active)
[1]
  AC50: 21.3 µM (active)
[2]
  AC50: 18.1 µM (active)
[6]
  AC50: 8.6 µM (active)
[7]
  AC50: 17.8 µM (active)
[8]
  AC50: 10.1 µM (active)
[9]
  AC50: 16.4 µM (active)
[10]
  AC50: 26.4 µM (active)
[4]
  AC50: 26.1 µM (active)
[11]
  outcome: inactive
[12]
  outcome: inactive
[13]
  outcome: inactive

## c1ccc(C2CO2)cc1 (stereo unspecified)
[1]
  outcome: inactive
[2]
  outcome: inactive

## CCOC(=O)[C@]1(c2ccccc2)Oc2ccccc2[C@@H]1N
[1]
  AC50: 69.4 µM (active)
[2]
  AC50: 65 µM (active)
[4]
  outcome: inactive

## Brc1ccc(Oc2ccccc2)cc1
[1]
  outcome: inactive
[2]
  outcome: inactive
[4]
  outcome: inactive
[3]
  outcome: inactive

## Nc1ccc(N=Nc2ccccc2)cc1
[1]
  AC50: 50 µM (active)
[2]
  outcome: inactive
[4]
  AC50: 5.24 µM (active)

## COc1cc(C=O)cc2c1[C@H](COC(N)=O)[C@]1(OC(C)=O)ON2C[C@H]2[C@@H]1N2C(C)=O
[1]
  AC50: 0.0199 µM (active)
[2]
  AC50: 0.00824 µM (active)
[3]
  AC50: 0.00149 µM (active)

## c1ccc2c(c1)oc1ccccc12
[1]
  outcome: inactive

## N#CC(Br)(Br)C(N)=O
[1]
  outcome: inactive
[2]
  outcome: inactive
[4]
  outcome: inactive

## CC(C)(O)c1cnn2c(-c3ccc(F)c(-c4c(F)cccc4C#N)c3)cnc2n1
[1]
  outcome: inactive

## CCC(C)c1ccc(O)cc1 (stereo unspecified)
[1]
  AC50: 50 µM (active)
[2]
  AC50: 61.6 µM (active)
[4]
  AC50: 89.2 µM (active)

## CCNS(=O)(=O)C(F)(F)C(F)(F)C(F)(F)C(F)(F)C(F)(F)C(F)(F)C(F)(F)C(F)(F)F
AR (gene 367)
  AC50: 48.2 µM (active)

## Clc1ccccc1Cl
[4]
  outcome: inactive
